Columns and labels:
Assay in all cases: PBM binding z-score (relative to random genomic background probes); higher = stronger binding; sequences stand for … in GC…GCGATTGACAGCGTAGAATGAAGG
[1] = system: RARb homodimer (NR concentration 270 nM)
Procedure, shortened: (§1)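 Regression normalization was applied to scanned fluorescence from custom Agilent 4×180K protein-binding microarrays. Before scanning, arrays were incubated 1 h with ligand-free nuclear receptor dimers, and binding was detected with antibodies against each partner (one per run). Binding z-scores use the random background probes as reference.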

[2] = system: RARg:RXRa (NR concentration 270 nM, RXRa partner concentration 90 nM)
Procedure, shortened: as §1

[3] = system: RARg homodimer (NR concentration 270 nM)
Procedure, shortened: as §1

[4] = system: RXRa DBDmut IVT, anti-RXR (DBD mutation: RXRa K156A/R161A, NR concentration 90 nM)
Procedure, shortened: as §1

[5] = system: RXRa homodimer (NR concentration 180 nM)
Procedure, shortened: as §1

[6] = system: THRa:RXRa (NR concentration 90 nM, RXRa partner concentration 90 nM)
Procedure, shortened: as §1

[7] = system: THRa homodimer (NR concentration 90 nM)
Procedure, shortened: as §1

[8] = system: VDR homodimer (NR concentration 270 nM)
Procedure, shortened: as §1

Sequence	PBM binding z-score [1]	PBM binding z-score [2]	PBM binding z-score [3]	PBM binding z-score [4]	PBM binding z-score [5]	PBM binding z-score [6]	PBM binding z-score [7]	PBM binding z-score [8]
ACTATTAGTTGAGACGAGGGCTACCGATAGGTTG	-0.26	0.564	0.518	0.406	0.235	0.224	-0.838	-0.209
CTCGAAAGGTCGGTTGAGGTGAGTGTACGGATAA	2.49	2.68	2.86	0.363	2.49	5.02	1.78	1.29
ATCGCAAGGTCGAAGGTGAGTATACCCACCCGAA	1.17	2.67	2.23	0.978	2.93	2.12	-0.0109	0.489
CGTCCACGGTCAAAGGTCAGTGAAGAGATGACGG	4.48	6.76	6.04	0.983	7.05	3.11	0.0529	0.561
CGTCCAAGGTCAAGGTCATTGAAAGAGACTCGAA	5.3	7.02	7.64	3.89	7.4	4.39	3.82	5.11
TCTTGTAGATCAGCAGGTTAATAAAGCTGGCCAA	-0.292	-0.0895	-0.342	0.531	0.393	0.0327	-0.292	-0.451
ATCTCTAGGTAAAGAAAGTTCAGTGAATGCAAAT	2.33	1.43	1.59	0.781	0.876	1.22	0.318	1.71
TCATATAGGTAAACGTGAAAGTCGAACGATATGA	-0.329	0.415	0.326	0.8	0.894	-0.0868	-0.279	-0.33
TCTATTAGTTGATTATGGCAACCGAAACAGCGGA	-0.245	0.408	0.199	1.38	0.509	0.165	0.396	0.715
AATACAGGGTCATCGTAGGCCAGAGTCCGCACAG	3.75	5.73	5.28	3.35	6.62	4.68	1.62	3.38
CGTCCAAGGTCAGGGAGGTCAGTGAATGCCGAGT	5.45	6.54	7.67	2.48	6.37	4.58	3.43	5.37
ATTCAAAGTTCACTAGGTAACGTAAGATTCAGCT	3.66	4.48	5.35	4.38	3.58	2.03	0.474	4.11

Reference: the supplement of paper PMC6555819
